# Results taken from PubChem BioAssay (NCATS).
# Values joined by “and” are separate entries in the source; they are usually repeats but may differ in a detail not shown here. Equal values may be shown once. Records with an inconclusive call do not appear. A call without a number means that no potency is given here. Active and inactive are the calls of the source. Calls follow the shape of the dose curve; as a rule, active = well fitted cell-killing curve with a large enough effect; inconclusive = small, poorly fitted or top-dose-only effect, or effect the other way; inactive = flat fitted curve, though single readings scatter.
# Assays:
# Assay in all cases: Primary qHTS to identify gynecologic anti-cancer compounds using libraries of approved drugs and bioactive compounds (AID 1345084); also: nearly all actives have a fitted effect of over 55% in size
# CAOV3 = conditions: Gynecologic cancer cell panel viability, ATPlite luminescence, 48 h; series mostly up to 57.5 µM
# Procedure, shortened: (§1)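 Five-concentration response, 48 h; readout is ATP-driven luciferase luminescence.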
# CASKI = conditions: Gynecologic cancer cell panel viability, ATPlite luminescence, 48 h; series mostly up to 57.5 µM
# Procedure, shortened: as §1
# Es-2 = conditions: Gynecologic cancer cell panel viability, ATPlite luminescence, 48 h; series mostly up to 57.5 µM
# Procedure, shortened: as §1
# HeLa = conditions: Gynecologic cancer cell panel viability, ATPlite luminescence, 48 h; series mostly up to 57.5 µM
# Procedure, shortened: as §1
# Hek293T = conditions: Gynecologic cancer cell panel viability, ATPlite luminescence, 48 h, control line for the selectivity index; series mostly up to 57.5 µM
# Procedure, shortened: as §1
# JEG-3 = conditions: Gynecologic cancer cell panel viability, ATPlite luminescence, 48 h; series mostly up to 57.5 µM
# Procedure, shortened: as §1
# OV90 = conditions: Gynecologic cancer cell panel viability, ATPlite luminescence, 48 h; series mostly up to 57.5 µM
# Procedure, shortened: as §1
# PA-1 = conditions: Gynecologic cancer cell panel viability, ATPlite luminescence, 48 h; series mostly up to 57.5 µM
# Procedure, shortened: as §1
# Tov-21-G = conditions: Gynecologic cancer cell panel viability, ATPlite luminescence, 48 h; series mostly up to 57.5 µM
# Procedure, shortened: as §1
# SKOV3 = conditions: Gynecologic cancer cell panel viability, ATPlite luminescence, 48 h; series mostly up to 57.5 µM
# Procedure, shortened: as §1
# Potency is read from the fitted curve at half-maximal effect.
Structure (SMILES),Potency (CAOV3),Potency (CASKI),Potency (Es-2),Potency (HeLa),Potency (Hek293T),Potency (JEG-3),Potency (OV90),Potency (PA-1),Potency (Tov-21-G),Potency (SKOV3)
CCCCc1oc2ccccc2c1C(=O)c1cc(I)c(OCCN(CC)CC)c(I)c1,inactive,inactive,inactive,inactive,inactive,inactive,inactive,inactive,inactive,
CCC1(c2ccccc2)C(=O)NCNC1=O,inactive,inactive,inactive,inactive,inactive,inactive,inactive,inactive,inactive,inactive
CC(C)(C)C(=O)Oc1ccc(S(=O)(=O)Nc2ccccc2C(=O)NCC(=O)O)cc1,inactive,inactive,inactive,inactive,inactive,inactive,inactive,inactive,inactive,
CC[C@@]1(O)C(=O)OCc2c1cc1n(c2=O)Cc2cc3c(CN(C)C)c(O)ccc3nc2-1,3.16 µM (active),1.26 µM (active) and 4.47 µM (active),2 µM (active),inactive,8.91 µM (active),,,447 nM (active) and 1.58 µM (active),31.6 µM (active),14.1 µM (active)
C[C@](N)(Cc1ccc(O)c(O)c1)C(=O)O,inactive,inactive,inactive,inactive,inactive,,inactive,inactive,inactive,inactive
O=c1c(O)c(-c2ccc(O)c(O)c2)oc2cc(O)cc(O)c12,inactive,inactive,inactive,15.8 µM (active),inactive,inactive,,,inactive,inactive
Cc1cnc(C(=O)NCCc2ccc(S(=O)(=O)NC(=O)NC3CCCCC3)cc2)cn1,inactive,inactive,inactive,inactive,inactive,inactive,inactive,inactive,inactive,inactive
CN(CCOc1ccc(NS(C)(=O)=O)cc1)CCc1ccc(NS(C)(=O)=O)cc1,inactive,inactive,inactive,inactive,inactive,inactive,inactive,inactive,inactive,inactive
CC(C)(Oc1ccc(C2CC2(Cl)Cl)cc1)C(=O)O (stereo not given),inactive,inactive,inactive,inactive,inactive,inactive,inactive,inactive,inactive,inactive
CC(C)NCC(O)c1ccc(O)c(O)c1 (stereo not given),inactive,inactive,inactive,inactive,inactive,inactive,,,inactive,inactive
Cn1ccc2cc3c(cc21)CCN3C(=O)Nc1cccnc1,inactive,inactive,inactive,inactive,inactive,inactive,inactive,inactive,inactive,inactive
COc1ccc(C2CNC(=O)C2)cc1OC1CCCC1 (stereo not given),inactive,inactive,inactive,inactive,inactive,inactive,inactive,inactive,inactive,inactive
O=C(C1CCCCC1)N1CC(=O)N2CCc3ccccc3C2C1 (stereo not given),inactive,inactive,inactive,inactive,inactive,inactive,inactive,inactive,inactive,inactive
O=c1[nH]cc(F)c(=O)[nH]1,inactive,inactive,inactive,inactive,inactive,,inactive,,,inactive
N[C@@H](Cc1c[nH]c2ccc(O)cc12)C(=O)O,inactive,inactive,inactive,inactive,inactive,inactive,,inactive,inactive,inactive
COc1cc2nc(N(C)CCCNC(=O)C3CCCO3)nc(N)c2cc1OC (stereo not given),inactive,inactive,inactive,inactive,inactive,inactive,inactive,inactive,inactive,inactive
CN1CCN(CCCN2c3ccccc3Sc3ccc(Cl)cc32)CC1,inactive,inactive,inactive,inactive,inactive,inactive,,,inactive,inactive
COc1ccc2c(c1)c(CC(=O)O)c(C)n2C(=O)c1ccc(Cl)cc1,inactive,inactive,inactive,inactive,inactive,inactive,,inactive,inactive,inactive
CN(C)c1nc(N(C)C)nc(N(C)C)n1,inactive,inactive,inactive,inactive,inactive,inactive,inactive,inactive,inactive,
CCCNCC(O)COc1ccccc1C(=O)CCc1ccccc1 (stereo not given),inactive,inactive,inactive,inactive,inactive,inactive,,inactive,inactive,
Nc1c2c(nc3ccccc13)CCCC2,inactive,inactive,inactive,inactive,inactive,inactive,inactive,inactive,inactive,
CC1(C)O[C@H]2CC(=O)OC[C@]23[C@H]2CC[C@@]4(C)[C@H](c5ccoc5)OC(=O)[C@H]5O[C@]54[C@]2(C)C(=O)C[C@@H]13,inactive,inactive,inactive,inactive,inactive,inactive,inactive,inactive,inactive,inactive
CC1(CN2CCC(n3c(=O)[nH]c4ccccc43)CC2)OCc2ccccc2-n2cccc21 (stereo not given),inactive,inactive,inactive,inactive,inactive,inactive,,inactive,inactive,inactive
COc1cc2nc(N3CCN(C(=O)C4COc5ccccc5O4)CC3)nc(N)c2cc1OC (stereo not given),inactive,inactive,inactive,inactive,inactive,inactive,,inactive,inactive,
COC(=O)Nc1nc2ccc(C(=O)c3cccs3)cc2[nH]1,inactive,,0.282 µM (active),0.158 µM (active),,0.355 µM (active),7.08 µM (active),0.224 µM (active),,
C[C@H]1c2cccc(O)c2C(O)=C2C(=O)[C@]3(O)C(O)=C(C(N)=O)C(=O)[C@@H](N(C)C)[C@@H]3[C@@H](O)[C@@H]21,inactive,,inactive,inactive,inactive,inactive,inactive,inactive,inactive,inactive
Fc1ccc([C@@H]2CCNC[C@H]2COc2ccc3c(c2)OCO3)cc1,,inactive,,inactive,inactive,inactive,,inactive,inactive,

Structure (SMILES),Potency (CAOV3),Potency (CASKI),Potency (Es-2),Potency (HeLa),Potency (Hek293T),Potency (JEG-3),Potency (OV90),Potency (PA-1),Potency (Tov-21-G),Potency (SKOV3)
Cn1c(=O)c2c(ncn2C)n(C)c1=O,,inactive,inactive,inactive,inactive,inactive,inactive,inactive,inactive,inactive
Cc1cc(C(C)(C)C)cc(C)c1CC1=NCCN1,inactive,inactive,,,,inactive,,,inactive,
CC(C)Cc1ccc(C(C)C(=O)O)cc1 (stereo not given),,inactive,inactive,inactive,inactive,inactive,inactive,inactive,inactive,
NC(CO)C(=O)NNCc1ccc(O)c(O)c1O (stereo not given),,inactive,inactive,inactive,inactive,inactive,inactive,,inactive,
CC1COc2c(N3CCN(C)CC3)c(F)cc3c(=O)c(C(=O)O)cn1c23 (stereo not given),,inactive,inactive,inactive,inactive,inactive,inactive,inactive,inactive,inactive
CN1CCN(C2=Nc3cc(Cl)ccc3Nc3ccccc32)CC1,,inactive,inactive,inactive,inactive,inactive,,,inactive,31.6 µM (active)
CN(C)CCCN1c2ccccc2CCc2ccc(Cl)cc21,,,,inactive,,inactive,,inactive,inactive,
O=C(Nc1ccc([N+](=O)[O-])cc1Cl)c1cc(Cl)ccc1O,,6.31 µM (active),2.51 µM (active),1.26 µM (active),1.78 µM (active),2.82 µM (active),inactive,2 µM (active),3.55 µM (active),3.98 µM (active)
CNCCCC12CCC(c3ccccc31)c1ccccc12,,,,inactive,inactive,inactive,17.8 µM (active),,inactive,11.2 µM (active)
CC(C)C(=O)Nc1ccc([N+](=O)[O-])c(C(F)(F)F)c1,inactive,inactive,inactive,inactive,,,,,inactive,
COc1ccccc1N1CCN(CC(O)COc2cccc3ccccc23)CC1 (stereo not given),12.6 µM (active),14.1 µM (active),25.1 µM (active),,31.6 µM (active),,,3.55 µM (active),,1.78 µM (active)
O=C(CCCN1CCC(O)(c2ccc(Cl)cc2)CC1)c1ccc(F)cc1,,inactive,inactive,inactive,inactive,inactive,,,,
CN(C)CCC=C1c2ccccc2C=Cc2ccccc21,inactive,inactive,,inactive,inactive,inactive,,inactive,inactive,
CC(=O)OCC(CCn1cnc2cnc(N)nc21)COC(C)=O,,inactive,inactive,inactive,inactive,inactive,inactive,inactive,inactive,inactive
CS(=O)(=O)CCNCc1ccc(-c2ccc3ncnc(Nc4ccc(OCc5cccc(F)c5)c(Cl)c4)c3c2)o1,,inactive,inactive,inactive,inactive,inactive,inactive,inactive,inactive,inactive
O=C1c2c(O)ccc(O)c2C(=O)c2c(NCCNCCO)ccc(NCCNCCO)c21,3.16 µM (active),2.82 µM (active),,15.8 µM (active),10 µM (active),11.2 µM (active),28.2 µM (active),,28.2 µM (active),
O=c1c(-c2ccc(O)cc2)coc2cc(O)cc(O)c12,inactive,,inactive,,inactive,,inactive,,3.98 µM (active),
COc1ccccc1OCCNCC(O)COc1cccc2[nH]c3ccccc3c12 (stereo not given),inactive,,inactive,inactive,,,,inactive,inactive,inactive
O=C1N(c2ccccc2)c2ccccc2C1(Cc1ccncc1)Cc1ccncc1,inactive,,1 µM (active),inactive,inactive,inactive,inactive,inactive,inactive,inactive
Clc1ccccc1C(c1ccccc1)(c1ccccc1)n1ccnc1,inactive,inactive,inactive,inactive,,inactive,,,inactive,inactive
COc1cc2nc(N3CCN(C(=O)c4ccco4)CC3)nc(N)c2cc1OC,,inactive,,inactive,,,,,,
CC#C[C@]1(O)CC[C@H]2[C@@H]3CCC4=CC(=O)CCC4=C3[C@@H](c3ccc(N(C)C)cc3)C[C@@]21C,inactive,inactive,inactive,,inactive,inactive,inactive,inactive,inactive,inactive
CN(Cc1cnc2nc(N)nc(N)c2n1)c1ccc(C(=O)N[C@@H](CCC(=O)O)C(=O)O)cc1,inactive,,,0.199 µM (active),0.158 µM (active),0.316 µM (active),,,0.1 µM (active),inactive
CN1CCC(=C2c3ccccc3C=Cc3ccccc32)CC1,inactive,inactive,inactive,inactive,,inactive,,inactive,inactive,inactive
Cc1cn([C@H]2C[C@H](N=[N+]=[N-])[C@@H](CO)O2)c(=O)[nH]c1=O,inactive,,inactive,inactive,inactive,inactive,inactive,,inactive,inactive
OCCN1CCN(CCCN2c3ccccc3Sc3ccc(C(F)(F)F)cc32)CC1,inactive,,inactive,inactive,,inactive,,inactive,inactive,inactive
O=C1Cc2cc(CCN3CCN(c4nsc5ccccc45)CC3)c(Cl)cc2N1,,inactive,inactive,inactive,inactive,inactive,inactive,inactive,inactive,inactive
